Screens: PubChem, Buhrlage Lab, Dana-Farber Cancer Institute and Novartis Institutes for BioMedical Research (Cambridge, Mass)
USP30 block = inhibitors of human USP30 deubiquitinase; purified USP30, Ub-rhodamine cleavage fluorescence; 47,000 compounds, 5.3% hits; Ubiquitin carboxyl-terminal hydrolase 30 (Homo sapiens), Q70CQ3; inhibition, % at 25 µM
USP17 inh = inhibitors of human USP17 deubiquitinase; Ubiquitin carboxyl-terminal hydrolase 17-like protein 5 (Homo sapiens), A8MUK1; purified USP17, Ub-rhodamine cleavage fluorescence, 3 h; inhibition, % at 50 µM; 47,000 compounds, 6.5% hits
USP28 inh = inhibitors of human USP28 deubiquitinase; purified USP28, Ub-rhodamine cleavage fluorescence, 30 min; 47,000 compounds, 3% hits; inhibition, % at 25 µM; Ubiquitin carboxyl-terminal hydrolase 28 (Homo sapiens), Q96RU2
USP8 inh = inhibitors of human USP8 deubiquitinase; purified USP8, Ub-rhodamine cleavage fluorescence, 30 min; inhibition, % at 20 µM; AID 1645853, 2021; 47,000 compounds, 4.2% hits; Ubiquitin carboxyl-terminal hydrolase 8 (Homo sapiens), P40818
Active calls of the source: *; i = inactive; x = no result given. Compounds with a hit are over-represented: about 14% of the library has one in this group of screens. No stated cut-off is given here; in the data, active means inhibition above about 30%; inactive means the rest.

SMILES	USP30 block	USP17 inh	USP28 inh	USP8 inh
Cn1c(=O)cc(C(=O)Nc2ccc(OC(F)(F)F)cc2)[nH]c1=O	8	7	0	4
CCc1nc(SCc2ccccc2C)c2oc3ccccc3c2n1	32*	29	9	5
CCCCCC1OC(=O)c2c(C)cccc2Oc2ccc(O)c(CO)c2/C=C/C1O (stereo not given)	19	23	47*	12
COc1ccc(OC)c(CN2CCC3(CC2)CN(C(C)=O)Cc2ccccc2O3)c1	-7	-20	-14	-18
Cc1cc(C)cc(Nc2cc(C(=O)N3CCOCC3)c3ccccc3n2)c1	-13	-9	-18	1
O=C(COc1coc(CN2CCc3ccccc3C2)cc1=O)Nc1ccc(F)cc1	-3	18	14	28
COc1ccc(-c2cc(C(=O)N3CCCC3)[nH]n2)cc1S(N)(=O)=O	-14	-18	-4	-8
CC1CC1c1nnc(-c2cnc3onc(C4CCCC4)c3c2)o1 (stereo not given)	7	4	-11	11
CC(=O)NC(Cc1ccccc1)c1nc2ccccc2n1Cc1ccccc1F (stereo not given)	4	-2	-8	0
O=C(COc1ccccc1F)N1CCC(Cc2ccccc2)CC1	17	13	11	1
Nc1ccc(SCc2nnc(-c3cccc(F)c3)o2)cc1	13	7	24	-35
CN1CCCc2cc(C(=O)NCc3cccnc3)sc21	-58	-20	-10	-9
Cc1ccc(CC(=O)Nc2nnc(C3CC(=O)N(c4cc(C)cc(C)c4)C3)s2)cc1 (stereo not given)	-11	-5	-9	-4
O=C(CSc1n[nH]c(-c2ccccc2Cl)n1)Nc1ccc2c(c1)OCCO2	0	-5	38*	-39
COc1ccc(-n2nnc(C(=O)NC3CC3)n2)cc1	6	0	-2	2
O=C(CN1CCCCC1)Nc1nnc(-c2ccc([N+](=O)[O-])cc2)s1	34*	38*	35*	-79
Cc1ccc(-c2nc(Cn3cnc4ccccc4c3=O)cs2)cc1	58*	37*	33*	37*
Cc1noc(/C=C/Nc2ccc(OC(F)(F)F)cc2)c1[N+](=O)[O-]	-25	-6	-19	41*
NCc1ccc([C@@H]2CN(C(=O)c3ccc4ncccc4c3)C[C@H]2c2ccn[nH]2)cc1	x	68*	x	-12
COCCn1cnc2c1c(=O)n(CC(=O)NCc1ccc(F)cc1)c(=O)n2Cc1ccccc1	11	25	4	7
Cc1cc(O)ccc1NC(=O)CC(NCCc1ccccc1)C(=O)O (stereo not given)	6	12	8	31*
COc1ccc(-c2noc(NCCc3ccccc3)n2)cc1	24	37*	15	21
Cc1cc(C)n(-c2nc3c(c(=O)n2CC(=O)NCc2ccco2)CCCC3)n1	6	-10	0	-11
O=C(Nc1cccnc1)c1ccn(-c2ccc3ccc(-c4ccncc4)cn23)n1	i	-148	-222	-181
Cc1ccc(C)c(S(=O)(=O)N2CCC3(CC2)NC(=O)c2ccccc2N3)c1	20	59*	5	20
SMILES	USP30 block	USP17 inh	USP28 inh	USP8 inh
O=c1c2c(ccn1Cc1ccccc1F)ccn2Cc1cccnc1	x	-17	x	2
COc1ccc(Cl)cc1-c1nc(-c2cccnc2)no1	-13	35*	-5	-13
Cc1ccc(OCC(=O)Oc2ccc(-n3cnnn3)cc2)cc1C	-23	-19	-9	-20
N#Cc1cccc(NC(=O)Nc2cccn(Cc3ccccc3F)c2=O)c1	27	85*	82*	94*
CC(=O)c1cccc(NC(=O)COC(=O)c2cccnc2Nc2cccc(C(F)(F)F)c2)c1	-22	-5	-1	0
COc1cc(NC(=O)COC(=O)C2(c3ccccc3F)CCCC2)cc(OC)c1	41*	14	19	26
COC(=O)c1ccccc1NC(=O)c1ccc(S(=O)(=O)N2CCCC2)cc1	43*	16	5	2
Cc1cc2nc(C)c(C/C=C/c3ccccc3)c(=O)n2[nH]1	35*	22	10	-36
CN1C(=O)c2cc(NC(=O)c3ccccc3Cl)ccc2Oc2ccccc21	9	2	80*	0
CC(C)(C)c1noc(C2(c3ccc(F)cc3)CCOCC2)n1	3	4	-2	-1
Cc1cc2c3c([nH]c2cc1S(=O)(=O)N1CCCCC1C)CC(C)(C)CC3=O (stereo not given)	5	3	-6	14
O=C(c1cc2ccccc2[nH]1)N1CCCC1c1ccc2c(c1)OCCO2 (stereo not given)	-13	9	4	20
Cc1cc2c3c([nH]c2cc1S(=O)(=O)N1CCCCC1C)CCCC3=O (stereo not given)	-52	37*	4	11
Cc1ccc2c(c1)N(Cc1ccc(Cl)cc1)C(=O)CCS2	30*	24	27	11
CC(=O)N1CCc2c(sc3c2c(=O)n(CCc2ccccc2)c(=O)n3Cc2ccc(C#N)cc2)C1	-26	-16	-6	-6
Cc1ccc(Nc2nc(C(=O)NCc3ccc4c(c3)OCO4)cc3occc23)cc1Cl	-133	66*	-14	76*
CCOc1ccccc1C(=O)NCc1noc(Cc2ccccc2)n1	17	15	19	19
COc1cc2ncnc(NCc3cccs3)c2cc1OC	-1	-8	5	-10
c1ccc(CN(Cc2ccccc2)c2ncnc3c2cnn3-c2ccccc2)cc1	9	1	5	1
CC(C)CN1[C@H]2CCN(c3ncccn3)CC[C@@H]2Oc2ccccc2S1(=O)=O	-48	-16	-8	-6
NC1=CC(=O)C(Nc2ccccc2O)=CC1=O	-35	42*	-5	36*
Cn1c(=O)c2c(ncn2CC(=O)NC2CCCc3ccccc32)n(C)c1=O (stereo not given)	17	13	82*	1
CCC(=O)Nc1nc2cc(NC(=O)c3ccccc3C)ccc2s1	25	4	7	10
Cc1nc(N2CCCC2)n(CCN2CCOCC2)c(=O)c1C	8	-1	9	6
COc1ccc2[nH]c3c(=O)n(Cc4cccnc4)cnc3c2c1	24	45*	9	-1
Cc1ccccc1CNC(=O)C1CCCN(S(=O)(=O)N2CCCCCC2)C1 (stereo not given)	39*	-5	0	-14
